# Laboratory results: PubChem BioAssay (NCATS)
# Records with an inconclusive call do not appear. Values without a mark were called inactive. Calls come from the whole dose curve; as a rule, active = well fitted cell-killing curve with a large enough effect; inconclusive = small, poorly fitted or top-dose-only effect, or effect the other way; inactive = flat fitted curve, though single readings scatter.
# Tested on: Tov-21-G
# Experiment: Primary qHTS to identify gynecologic anti-cancer compounds using libraries of approved drugs and bioactive compounds (AID 1345084); note: nearly all actives have a fitted effect of over 55% in size
# Conditions: Gynecologic cancer cell panel viability, ATPlite luminescence, 48 h; series mostly up to 57.5 µM; activity change, negative = cytotoxicity: at the top concentration
# Procedure, shortened: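 Cytotoxicity screen measuring ATP content by luciferase luminescence. Each compound is applied at five concentrations for 48 h at 37 C with 5% CO2.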
# % is set by controls: 0 for no effect and ±100 for the full control effect.
row,SMILES,"activity change, negative = cytotoxicity [%]"
1,CC(=O)N1CCN(c2ccc(O)cc2)CC1,-5.69
2,[O-][n+]1cccc(/C(Cl)=N/OC[C@@H](O)CN2CCCCC2)c1,5.35
3,CC(C)C(=O)OCc1cccc(OC(=O)[C@@H]2N3C(=O)[C@@H](NC(=O)Cc4ccccc4)[C@H]3SC2(C)C)c1,0.0706
4,CC(C)NC(=O)c1ccc(C=O)cc1,8.3
5,COc1cc2nc(Cl)nc(N)c2cc1OC,18.9
6,COc1cc(/C=C/C(N)=O)cc(OC)c1OC,14
7,Cc1onc(-c2ccccc2)c1C(=O)Cl,5.26
8,O=c1[nH]c2ccccc2c(=O)n1CCCl,6.39
9,CSCC[C@H](NC(=O)[C@H](Cc1c[nH]c2ccccc12)NC(=O)CCNC(=O)OC(C)(C)C)C(=O)N[C@@H](CC(=O)O)C(=O)N[C@@H](Cc1ccccc1)C(N)=O,4.13
10,CCN1CCN(c2cc(-c3ccc(F)cc3)c3c(n2)CCCCCC3)CC1,3.45
11,N#CC1(c2ccc(F)cc2)CCC(=O)CC1,-0.297
12,Cc1ccc(CCn2c3c(c4cc(Cl)ccc42)CN(C)CC3)cn1,-2.85
13,CN1Cc2cc(C(=O)N3CCC(C4CCNCC4)CC3)ccc2N[C@@H](CC(=O)O)C1=O,4.99
14,CCCC(=O)O[C@]1(C(=O)CC)CC[C@H]2[C@@H]3CCC4=CC(=O)CC[C@]4(C)[C@H]3[C@@H](O)C[C@@]21C,-0.892
15,COc1ccccc1N1CCN(CCN2C(=O)CC3(CCCC3)CC2=O)CC1,6.61
16,CNC(=O)c1c(I)c(NC(C)=O)c(I)c(C(=O)O)c1I,-1.48
17,O=C1c2ccccc2CCc2ccccc21,-1.7
18,Cc1nc2n(c(=O)c1CCN1CCC(C(=O)c3ccc(F)cc3)CC1)CCS2,-0.671
